The supplement of paper PMC10646978
± gives the standard deviation.

How the values were obtained:
Conditions in all cases: modulator concentration 10 µM
[1] = test system: RAW-Dual (murine macrophage reporter line); assay: NF-kB reporter (SEAP) activity fold change vs agonist alone; higher = enhanced NF-kB activity
In short: (§1)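 Compound reached 10 μM final in each well by pin transfer, onto RAW-Dual murine macrophage reporter cells seeded at 50 000 per well in 384-well plates. After 1 hour at 37 °C, the cells were stimulated overnight with a PRR agonist. SEAP in the supernatant was read with QUANTI-Blue at 620 nm absorbance for NF-κB, and Lucia luciferase was read with QUANTI-Luc luminescence for IRF. Each signal was turned into fold change against the mean agonist-only control on the same plate, and two replicate plates were averaged with propagated errors.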

[2] = test system: RAW-Dual (murine macrophage reporter line); assay: IRF reporter (Lucia luciferase) activity fold change vs agonist alone; higher = enhanced IRF activity
In short: as §1

[3] = test system: RAW-Dual (murine macrophage reporter line); assay: viability score (confluency relative to resting cells, overnight) (fraction); higher = more viable, active = viable (0.7 or more)
In short: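 A compound met the cutoff when both of two confluency masks exceeded 70% of resting cells. Those masks were made with IncuCyte software from IncuCyte images of RAW-Dual macrophages treated overnight at 10 μM final. This is the basis of the viability score, which is confluency relative to resting cells.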

[4] = agonist: CpG ODN 1826 0.5 ug/mL

SMILES	NF-kB reporter [1, 4]	NF-kB reporter ([1]; agonist: LPS 0.1 ug/mL)	NF-kB reporter ([1]; agonist: MPLA […])	IRF reporter ([2]; agonist: 3'3'-cGAMP 10 ug/mL)	IRF reporter ([2]; agonist: LPS 0.1 ug/mL)	IRF reporter ([2]; agonist: MPLA […])	viability score [3]
COC(=O)c1cccc(Nc2nc(C=Cc3ccccc3)nc3ccccc23)c1	1.3 ± 0.12	1.28 ± 0.1	5.46 ± 0.19	0.658 ± 0.023	0.945 ± 0.14	5.98 ± 0.47	0.851 (active)
COc1ccc(N(CC(=O)NCCSCc2cccc(Cl)c2)S(C)(=O)=O)cc1Cl	0.917 ± 0.073	0.98 ± 0.065	0.831 ± 0.05	1.11 ± 0.031	1.08 ± 0.12	0.974 ± 0.098	1 (active)
CC(C)COc1ccc(CNC(=O)N(Cc2ccc(F)cc2)C2CCN(C)CC2)cc1.CC(C)COc1ccc(CNC(=O)N(Cc2ccc(F)cc2)C2CCN(C)CC2)cc1.O=C(O)[C@H](O)[C@@H](O)C(=O)O	0.136 ± 0.016	0.384 ± 0.16	0.129 ± 0.012	0.0542 ± 0.025	0.528 ± 0.31	0.03 ± 0.0028	0.0597 (inactive)
c1ccc(-c2ccc(C(c3ccccc3)n3ccnc3)cc2)cc1 (centres undefined)	0.825 ± 0.097	0.893 ± 0.083	1.22 ± 0.12	0.966 ± 0.044	1.31 ± 0.076	1.41 ± 0.15	1 (active)
CC1=NN(C(=O)c2cccnc2)C(O)(c2ccccc2)C1 (centres undefined)	0.893 ± 0.071	0.969 ± 0.1	0.949 ± 0.041	0.951 ± 0.09	1.05 ± 0.13	1.1 ± 0.2	0.994 (active)
Cc1[nH]nc(-c2ccc(OCc3ccccc3)c(C)c2O)c1-c1cnn(-c2ccccc2)c1	0.892 ± 0.073	1.1 ± 0.077	0.784 ± 0.049	0.95 ± 0.026	1.58 ± 0.19	1.11 ± 0.095	1.01 (active)
CC(=NNC(=O)CSc1nc2ccccc2n1Cc1ccccc1)c1ccc(Cl)cc1	0.846 ± 0.068	0.923 ± 0.089	1 ± 0.1	0.979 ± 0.046	1.4 ± 0.081	1.36 ± 0.16	1.02 (active)
CC(CN1c2ccccc2Sc2ccccc21)N(C)C.Cl (centres undefined)	0.789 ± 0.11	1.17 ± 0.29	0.96 ± 0.055	0.336 ± 0.024	1.16 ± 0.42	1.15 ± 0.091	0.389 (inactive)
COCCOCC1CCN(C(=O)c2cc(-c3cccc(OC)c3)n[nH]2)CC1	1.09 ± 0.076	0.967 ± 0.092	0.992 ± 0.051	0.957 ± 0.039	1.04 ± 0.059	0.985 ± 0.2	0.995 (active)
CC1CC(C)CN(C(=O)CSc2nnc(Cc3ccccc3)o2)C1 (centres undefined)	0.917 ± 0.048	1.06 ± 0.091	0.879 ± 0.11	1.01 ± 0.071	0.944 ± 0.093	0.858 ± 0.34	0.981 (active)
COc1ccc(C(=O)Nc2sc3c(c2C(N)=O)CCCC3)cc1OC	0.866 ± 0.067	1.01 ± 0.056	1.09 ± 0.029	0.694 ± 0.038	0.942 ± 0.12	1.08 ± 0.14	0.998 (active)
COc1ccc(C=NNc2nc(Nc3ccc(C)cc3Br)nc(N3CCOCC3)n2)c(OC)c1	0.238 ± 0.024	1.13 ± 0.13	1.84 ± 0.18	0.649 ± 0.067	1.67 ± 0.23	2.01 ± 0.27	1.05 (active)
CC(C)C1=CC2=CCC3C(C)(C(=O)O)CCCC3(C)C2CC1 (centres undefined)	0.962 ± 0.076	0.863 ± 0.065	0.891 ± 0.085	0.93 ± 0.03	1.22 ± 0.2	1.35 ± 0.33	1.05 (active)
CN(C(=O)COc1coc(CN2CCN(c3ccccc3)CC2)cc1=O)c1ccccc1	0.931 ± 0.052	0.933 ± 0.06	0.977 ± 0.057	0.97 ± 0.034	1.18 ± 0.12	0.986 ± 0.088	1 (active)
CC(O)c1cn(-c2cccc(C(F)(F)F)c2)nn1 (centres undefined)	1.05 ± 0.35	1.16 ± 0.072	1.04 ± 0.078	0.861 ± 0.038	1.15 ± 0.12	1.23 ± 0.17	1 (active)
O=C(NCCCOc1cccc2cccnc12)c1cnccn1	1.03 ± 0.059	0.979 ± 0.094	0.998 ± 0.035	0.95 ± 0.036	1.01 ± 0.052	0.99 ± 0.1	1 (active)
COc1cc2c(Oc3ccc(NC(=O)C4(C(=O)Nc5ccc(F)cc5)CC4)cc3F)ccnc2cc1OCCCN1CCOCC1	0.179 ± 0.0098	0.146 ± 0.013	0.238 ± 0.011	0.0512 ± 0.015	0.0684 ± 0.0041	0.138 ± 0.025	0.136 (inactive)
O=C(Oc1ccc2oc(=O)sc2c1)c1ccccc1	0.969 ± 0.2	0.917 ± 0.091	0.862 ± 0.1	0.325 ± 0.017	1.26 ± 0.13	1.36 ± 0.22	0.632 (inactive)
Br.C=CCn1c(=N)n(CC(=O)c2cccc([N+](=O)[O-])c2)c2ccccc21	0.571 ± 0.058	0.997 ± 0.057	0.905 ± 0.062	1.13 ± 0.064	1.16 ± 0.099	0.973 ± 0.2	1.01 (active)
N[C@@H](CC(=O)N1CCn2c(nnc2C(F)(F)F)C1)Cc1cc(F)c(F)cc1F	0.793 ± 0.19	0.989 ± 0.063	0.905 ± 0.058	0.908 ± 0.044	1.05 ± 0.12	1.1 ± 0.16	0.998 (active)
COc1ccc(C2CNC(=O)C2)cc1OC1CCCC1 (centres undefined)	2.76 ± 0.37	2.2 ± 0.43	1.63 ± 0.1	0.942 ± 0.03	0.963 ± 0.18	1.17 ± 0.089	0.973 (active)
CC(=O)n1cc(C=C(C)[N+](=O)[O-])c2ccccc21	1.07 ± 0.091	0.607 ± 0.079	0.419 ± 0.055	0.445 ± 0.015	0.297 ± 0.11	0.183 ± 0.067	0.861 (active)
COc1ccc(C2C3=C(CC(c4ccccc4)CC3=O)Nc3ccccc3N2C(=O)C(C)C)cc1OC (centres undefined)	1.02 ± 0.089	1.05 ± 0.063	1.01 ± 0.071	1.02 ± 0.025	1.56 ± 0.21	1.2 ± 0.087	1.01 (active)
CCS(=O)(=O)c1ccc(-c2cccc(NC(=O)CC3CCCC3)c2)nn1	1.19 ± 0.099	0.932 ± 0.073	1.01 ± 0.029	0.905 ± 0.033	0.973 ± 0.056	0.926 ± 0.13	0.999 (active)
CC(C)Oc1ccc(C(=O)NC2CCN(c3ncnc4c3CCCC4)CC2)cn1	1.15 ± 0.086	1.14 ± 0.086	0.985 ± 0.031	0.939 ± 0.055	1.06 ± 0.083	1.04 ± 0.11	0.997 (active)
O=C(Cc1ccccc1)NC(NC(=S)Nc1ccc(O)cc1)C(Cl)(Cl)Cl (centres undefined)	0.88 ± 0.075	0.818 ± 0.098	1.06 ± 0.1	0.935 ± 0.032	1.29 ± 0.24	1.57 ± 0.33	1.02 (active)
NC(=O)NO	1.31 ± 0.18	1.21 ± 0.29	0.96 ± 0.057	0.905 ± 0.028	1.44 ± 0.26	1.09 ± 0.084	1 (active)
